Screening data (PubChem BioAssay)
Compounds with a hit are over-represented: about 3.6% of the library has one in this group of screens.
JMJD2E inh = inhibitors of human JMJD2E histone demethylase; JMJD2E catalytic domain, FDH-coupled NADH fluorescence (FDH is formaldehyde dehydrogenase); B2RXH2; Potency, µM (doses to about 57.1 µM), without a hit: top-dose activity change, negative = inhibition, actives largely listed as inhibitors; 230,000 compounds, 1.6% hits; active means well fitted inhibition curve with a large enough effect, not every such curve was filed as active; inconclusive means small, poorly fitted or top-dose-only effect, or another doubt; inactive means no such curve, though single readings can be large or run the other way;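 further: 0% = wells with enzyme and -100% = buffer wells without enzyme; nearly all actives have a fitted effect of over 50% in size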
Epigenetic derep = regulators of epigenetic silencing causing reporter derepression in mouse cells. 280,000 compounds, 0.2% hits. murine LDR cells, GFP reporter derepression, 30 h. Potency, µM (titrated, usually from 53.9 µM), without a hit: at the top dose GFP activation, hits mostly activators; further: % of control where 0% means no effect; nearly all actives have a fitted effect of over 60% in size
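Readout is the number of GFP-expressing murine LDR cells, counted by cytometry following washing. Cells were treated with compound for 30 h at 37 C; the stably integrated CMV-GFP locus is normally silent.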
NPSR antag = neuropeptide S receptor (human) antagonism, cAMP | Q6W5P4 | CHO-NPSR cells, cAMP TR-FRET, antagonist mode | Potency, µM (highest dose often 38.3 µM), without a hit: top-dose activity change, negative = inhibition, actives largely listed as inhibitors | 220,000 compounds, 1% hits | AID 1461; further: on the % scale 0 is the no-effect control and ±100 the full control effect; nearly all actives have a fitted effect of over 50% in size
GCN5L2 inh = GCN5L2 (KAT2A) acetyltransferase inhibition | Q92830 | GCN5L2 HAT assay, ThioGlo1 CoA-SH fluorescence | Potency, µM (series often up to 58.9 µM), for the others: at the top dose activity change, negative = inhibition, most hits filed as inhibitors | 390,000 compounds, 0.21% hits | AID 504327; further: on the % scale 0 is the no-effect control and ±100 the full control effect
Target sequence (Q92830 whole entry, looked up): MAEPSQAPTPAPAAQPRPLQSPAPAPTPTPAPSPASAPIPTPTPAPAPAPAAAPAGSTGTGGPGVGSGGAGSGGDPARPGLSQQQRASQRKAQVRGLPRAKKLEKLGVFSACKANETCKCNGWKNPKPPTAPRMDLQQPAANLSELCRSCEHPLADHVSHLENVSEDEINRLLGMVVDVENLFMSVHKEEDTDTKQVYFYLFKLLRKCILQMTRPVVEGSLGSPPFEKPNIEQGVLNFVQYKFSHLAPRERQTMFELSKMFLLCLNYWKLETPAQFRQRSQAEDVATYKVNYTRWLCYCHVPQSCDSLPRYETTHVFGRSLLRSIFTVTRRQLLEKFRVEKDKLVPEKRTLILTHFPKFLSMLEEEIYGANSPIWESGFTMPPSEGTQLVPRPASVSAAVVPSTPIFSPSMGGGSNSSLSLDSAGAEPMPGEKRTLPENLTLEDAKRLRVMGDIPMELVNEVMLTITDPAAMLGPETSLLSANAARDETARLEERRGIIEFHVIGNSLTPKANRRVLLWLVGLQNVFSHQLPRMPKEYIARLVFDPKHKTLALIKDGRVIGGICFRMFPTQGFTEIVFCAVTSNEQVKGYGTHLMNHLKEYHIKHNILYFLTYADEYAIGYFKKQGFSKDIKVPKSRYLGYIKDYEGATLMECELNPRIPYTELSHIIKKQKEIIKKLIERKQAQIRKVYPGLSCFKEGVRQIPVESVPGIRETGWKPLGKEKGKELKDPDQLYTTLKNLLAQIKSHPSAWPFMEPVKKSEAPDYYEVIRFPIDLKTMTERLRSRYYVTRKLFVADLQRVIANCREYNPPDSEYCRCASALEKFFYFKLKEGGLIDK
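qHTS, 1536-well. 20nM enzyme, pH 7.5 HEPES/EDTA/Tween-20 buffer; 15 min compound preinc., RT. Start: 75uM H3(1-25), 70uM AcCoA, 50uM ThioGlo1. Read Ex340/Em540 at t=0 (autofluorescence flag) and t=20 min.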
IMPase Li cell = IMPase inhibition in cells with lithium potentiation | Potency, µM (titrated, usually from 59.4 µM), for inactives: at the highest dose activity, negative = IMPase inhibition, most hits filed as inhibitors | 210,000 compounds, 0.35% hits | CHO-M1 cells, IP1 TR-FRET (IP-One), carbachol + lithium;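 further: IP1 builds up when IMPase is blocked and the TR-FRET signal falls; plate controls were basal vehicle for no effect and high inhibitor control for full effect; nearly all actives have a fitted effect of over 50% in size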
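Concentration–response in CHO-M1 cells, lithium-potentiated; 30 min at 37C. IP1 detected by competitive TR-FRET after 10 min lysis at RT. Hill-fitted AC50.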
Sfp PPTase inh = inhibitors of Bacillus subtilis Sfp phosphopantetheinyl transferase. AID 1490. Q9F4F7. 310,000 compounds, 3.5% hits. Potency, µM, without a hit: largest response in the series, negative = inhibition, actives largely listed as inhibitors. Biochemical Sfp PPTase activity, qHTS;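 further: the enzyme is Sfp with the accession as filed and its product quenches rhodamine fluorescence; 0% = enzyme reaction without inhibitor and -100% = no enzyme wells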
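Fluorescence-quenching assay with 15 nM Sfp, 5 uM rhodamine-CoA and 12.5 uM BHQ-2-labelled ybbR peptide in pH 7.6 Hepes/MgCl2 buffer. Enzyme was pre-incubated with compound for 15 min at room temperature. Rate was taken from the 30-min fluorescence change (525/598 nm).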
The depositor's hits bear a star; [ ] = remark or other dose. Unless noted, the call rests on the fitted dose curve; in most records, active means well fitted curve in the direction sought with a large enough effect; inconclusive means small, poorly fitted or top-dose-only effect, or another doubt; inactive means no such curve, though single readings can be large; an effect the other way counts as inactive or inconclusive. Potency means the concentration at half of the fitted maximal effect.

For Cc1cc(=O)oc2cc(O)c(O)cc12 the results were JMJD2E inh inconclusive, Epigenetic derep 1.8%, GCN5L2 inh -20.5%, IMPase Li cell -8.5% and Sfp PPTase inh 4.1%.
Screening CCC(=O)Nc1cccc(-c2nnc(SCC(=O)c3ccccc3)n2C)c1 returned JMJD2E inh 2.8%, Epigenetic derep -2.9%, NPSR antag -8.0%[46.1 µM], GCN5L2 inh -0.8%, IMPase Li cell -9.6%[38.3 µM] and Sfp PPTase inh 79.4µM*.
`C#CCCOC(=O)N1C2=NC(C(=O)OC)=C(C(=O)OC)[C@@H]3N(CC#CC)c4ccccc4[C@]23C[C@H]1C(=O)OC` gave JMJD2E inh 4.3%[11.4 µM], IMPase Li cell 8.2% and Sfp PPTase inh 15.1%.
`C=C1c2c(Cl)ccc(O)c2C(O)=C2C(=O)[C@]3(O)C(O)=C(C(N)=O)C(=O)C(N(C)C)C3C(O)C12` (stereo partly specified) gave JMJD2E inh inconclusive, Epigenetic derep -0.5%, GCN5L2 inh 25.1µM*, IMPase Li cell -10.8% and Sfp PPTase inh -49.0%.
Screening C=CCSC1=N/C(=C\c2cc(OCC)c(OC(C)=O)c([N+](=O)[O-])c2)C(=O)S1 returned JMJD2E inh 4.3%, Epigenetic derep 0.0%, NPSR antag -10.2%, GCN5L2 inh -0.5%, IMPase Li cell -0.4% and Sfp PPTase inh 56.2µM*.
Screening Cc1ccc(-c2nc(Nc3cccc(C)c3)sc2CC(=O)O)cc1 returned JMJD2E inh inconclusive, Epigenetic derep 1.1%, NPSR antag 18.6%, GCN5L2 inh -17.8%, IMPase Li cell 0.6% and Sfp PPTase inh 20µM*.
CCCOc1cccc(C(=O)N(Cc2cc(OC)c(OC)c(OC)c2)C2CCS(=O)(=O)C2)c1 (stereo unspecified) was read as Epigenetic derep 1.9% and GCN5L2 inh -1.2%.
`CCOC(=O)/C(=C\c1ccc(OC(F)F)cc1)C1=Nn2c(nnc2-c2ccc(Cl)cc2)SC1` gave JMJD2E inh -20.6%, Epigenetic derep inconclusive, NPSR antag 10µM*, GCN5L2 inh -11.9%, IMPase Li cell 15.8% and Sfp PPTase inh -22.2%.
Cc1ccccc1-c1nn(-c2ccc(F)cc2F)cc1CNCCN(C)C was read as JMJD2E inh -5.2%, Epigenetic derep 0.5%, NPSR antag -3.0%, GCN5L2 inh -0.6%, IMPase Li cell 2.3% and Sfp PPTase inh -6.8%.
Screening COc1ccc(S(=O)(=O)N2CCC(n3c(C(F)(F)F)nc4cccnc43)CC2)cc1OC returned Epigenetic derep 0.3% and GCN5L2 inh -2.1%.
CC(C)(C)C1C/C(=C/c2ccccn2)C(=O)/C(=C/c2ccccn2)C1 (stereo unspecified) was read as JMJD2E inh -4.7%, Epigenetic derep -3.7%, NPSR antag 2µM*, GCN5L2 inh -1.0%, IMPase Li cell 30.6% and Sfp PPTase inh inconclusive.
`CC(C)C[C@H](NC(=O)[C@H](CC(C)C)NC(=O)[C@@H](Cc1c[nH]c2ccccc12)NC(=O)[C@H](Cc1ccccc1)NC(=O)[C@@H](Cc1c[nH]c2ccccc12)NC(=O)[C@H](CCC(N)=O)NC(=O)[C@H](CCC(N)=O)NC(=O)[C@@H]1CCCN1C(=O)[C@H](CCCCN)NC(=O)[C@@H]1CCCN1C(=O)[C@@H](CCCNC(=N)N)NC(=O)[C@@H]1CCCN1C(=O)CNC(=O)[C@H](CC(C)C)NC(=O)[C@H](CC(C)C)NC(=O)[C@H](Cc1ccc(O)cc1)NC(=O)CNC(=O)[C@H](C)NC(=O)[C@H](CO)NC(=O)[C@H](CC(N)=O)NC(=O)[C@H](CC(C)C)NC(=O)[C@@H](NC(=O)[C@H](Cc1c[nH]c2ccccc12)NC(=O)CN)[C@@H](C)O)C(N)=O` gave GCN5L2 inh 0.6% and Sfp PPTase inh -27.4%.
Cc1ccn(CC(=O)N/N=C/c2cc([N+](=O)[O-])ccc2O)n1 was read as JMJD2E inh 12.6µM*, Epigenetic derep 0.0%, NPSR antag 9.7%, GCN5L2 inh -2.2%, IMPase Li cell -1.7% and Sfp PPTase inh 6.4%.
`NC(CC(=O)Nc1ccc(Oc2cc(F)c(F)cc2Br)cc1)C(=O)O` (stereo unspecified) gave GCN5L2 inh 0.0% and Sfp PPTase inh -12.9%.
Screening CCOC(=O)CSC1=C(C#N)C(c2ccc(OC)cc2)C2=C(CC(C)(C)CC2=O)N1 (stereo unspecified) returned JMJD2E inh 5.6%, Epigenetic derep -2.0%, NPSR antag -20.4%[46.1 µM], GCN5L2 inh -7.6%, IMPase Li cell 10µM* and Sfp PPTase inh 35.5µM*.
For O=C(/C=C/c1ccccc1)c1ccccn1 the results were JMJD2E inh inconclusive, Epigenetic derep inconclusive, NPSR antag -8.3%[46.1 µM], GCN5L2 inh -3.1%, IMPase Li cell -3.9%[38.3 µM] and Sfp PPTase inh 28.2µM*.
CCc1ccc2[nH]c(=O)c(C(c3nnnn3CC3CCCO3)N3CCCc4ccccc43)cc2c1 (stereo unspecified) was read as JMJD2E inh inconclusive, Epigenetic derep -1.0%, NPSR antag -9.5%[46.1 µM], GCN5L2 inh -2.0%, IMPase Li cell 20.9%[38.3 µM] and Sfp PPTase inh 8.91µM*.
Screening COc1ccc(CCNC(=O)Cn2nc(C)c3c(C)n(-c4ccc(C)cc4)nc3c2=O)c(OC)c1 returned Epigenetic derep 0.6% and GCN5L2 inh inconclusive.
COc1cccc2sc(Nc3nc(-c4ccccn4)cs3)nc12 was read as JMJD2E inh 1.5%, Epigenetic derep -1.8%, NPSR antag 1µM*, GCN5L2 inh -16.2% and Sfp PPTase inh -19.8%.
`COC(=O)[C@@H]1C(O)[C@@H](C(=O)OC)[C@H](C)N(C)[C@@H]1C` (stereo partly specified) gave IMPase Li cell -4.3%.
`CCN(CC)CCOC(=O)C(Cc1cccc2ccccc12)CC1CCCO1` (stereo unspecified) gave JMJD2E inh 22.4µM*, Epigenetic derep -2.4%, GCN5L2 inh 4.3%, IMPase Li cell 17.8% and Sfp PPTase inh -23.7%.
For COc1ccc(CNC(=O)c2ccc3nc(C(C)C)oc3c2)cc1OC the results were Epigenetic derep -1.7% and GCN5L2 inh -7.7%.
For c1cncc(-c2nc(NCCN3CCOCC3)c3ccccc3n2)c1 the results were JMJD2E inh 1.3%, Epigenetic derep -0.1%, GCN5L2 inh -10.3%, IMPase Li cell -0.6% and Sfp PPTase inh 12.9%.
COc1ccc(C2c3ccc4ccccc4c3Oc3ncn(CCN4CCOCC4)c(=N)c32)cc1OC (stereo unspecified) was read as JMJD2E inh 1.1%, Epigenetic derep 2.9%, NPSR antag 56.6%, GCN5L2 inh 3.1% and Sfp PPTase inh -1.7%.
`CC(C)OCCCN1C(=O)c2[nH]nc(-c3ccccc3O)c2C1c1ccccc1F` (stereo unspecified) gave Epigenetic derep 0.8% and GCN5L2 inh -2.5%.
`CCCCN(CC)C(=O)Cn1cc2c(n1)-c1c(oc(C(=O)N3CCCC3)c1C)CC2` gave Epigenetic derep -2.0% and GCN5L2 inh 1.0%.
`O=C1c2ccccc2C(=O)N1CCc1nc2ccccc2c(=O)n1Cc1ccco1` gave JMJD2E inh -4.2%, Epigenetic derep -1.4%, NPSR antag inconclusive, GCN5L2 inh -4.9%, IMPase Li cell 1.9%[38.3 µM] and Sfp PPTase inh 50.1µM*.
For CC[N+](C)(CC)CC(=O)OCC1C(C)C=C(C)CC1C (stereo unspecified) the results were JMJD2E inh -7.9%, Epigenetic derep 0.0%, NPSR antag -20.1%, GCN5L2 inh -17.4% and Sfp PPTase inh 89.1µM*.
